{"source": "PubChem BioAssay AID504339", "about": "(National Center for Advancing Translational Sciences (NCATS), 2011)", "note": "Values joined by “and” are separate entries in the source; they are usually repeats but may differ in a detail not shown here. Identical values can stand only once. Out of some 390,000 compounds screened, about 17,000 (4.4%) were called active. Another 8% or so got no clear call; they are omitted. The call rests on the fitted dose curve; in most records, active means well fitted inhibition curve with a large enough effect; inconclusive means small, poorly fitted or top-dose-only effect; inactive means no such curve, though single readings can be large or run the other way. Shown is part of a subset that was picked to be rich in actives. Where a call stands in place of a potency, no number is given. More than one record can exist for a structure, and the calls need not agree. Potency means the concentration at half of the fitted maximal effect.", "data": [{"biological_target": "Lysine-specific demethylase 4A (Homo sapiens) (UniProt O75164)", "sequence (O75164 whole entry, looked up, the tested form may be a part)": "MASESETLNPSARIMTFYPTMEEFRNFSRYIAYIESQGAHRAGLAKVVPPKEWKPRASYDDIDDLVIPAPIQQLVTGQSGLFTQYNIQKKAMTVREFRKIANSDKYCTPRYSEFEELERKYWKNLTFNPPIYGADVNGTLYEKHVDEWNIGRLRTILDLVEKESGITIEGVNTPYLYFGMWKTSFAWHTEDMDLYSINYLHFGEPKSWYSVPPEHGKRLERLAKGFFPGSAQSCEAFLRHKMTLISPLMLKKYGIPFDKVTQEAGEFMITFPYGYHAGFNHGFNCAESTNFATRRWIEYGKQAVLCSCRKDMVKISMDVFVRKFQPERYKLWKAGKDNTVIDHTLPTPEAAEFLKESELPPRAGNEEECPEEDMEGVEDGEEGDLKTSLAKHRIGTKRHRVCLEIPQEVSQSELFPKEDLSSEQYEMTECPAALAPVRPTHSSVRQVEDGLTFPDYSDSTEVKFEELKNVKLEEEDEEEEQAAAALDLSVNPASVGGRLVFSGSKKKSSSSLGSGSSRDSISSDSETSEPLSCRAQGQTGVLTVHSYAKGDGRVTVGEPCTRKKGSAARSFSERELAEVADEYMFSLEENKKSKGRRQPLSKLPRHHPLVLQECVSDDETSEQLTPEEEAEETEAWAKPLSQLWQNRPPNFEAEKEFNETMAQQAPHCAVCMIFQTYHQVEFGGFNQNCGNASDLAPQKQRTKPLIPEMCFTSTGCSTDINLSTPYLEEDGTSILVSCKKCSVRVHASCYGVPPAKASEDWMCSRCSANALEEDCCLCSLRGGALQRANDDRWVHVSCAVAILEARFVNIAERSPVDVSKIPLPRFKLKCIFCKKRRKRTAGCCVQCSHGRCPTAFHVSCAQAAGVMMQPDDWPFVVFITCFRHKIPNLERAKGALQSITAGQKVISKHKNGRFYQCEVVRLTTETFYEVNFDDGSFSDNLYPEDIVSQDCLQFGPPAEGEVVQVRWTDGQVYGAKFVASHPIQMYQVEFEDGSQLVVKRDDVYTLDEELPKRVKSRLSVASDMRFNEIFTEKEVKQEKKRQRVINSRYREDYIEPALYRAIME", "assay": "qHTS Assay for Inhibitors of JMJD2A-Tudor Domain; further: nearly all actives have a fitted effect of over 50% in size", "conditions": "AlphaScreen JMJD2A-Tudor / H3K4me3 peptide binding; series mostly up to 114 µM", "values": [{"smiles": "CN(C)/C=C1/Nc2ccccc2C1=O", "Potency": "50.1 µM (active)"}, {"smiles": "Cc1ccc(C)c(CNC(=O)c2cc3ccccn3n2)c1", "Potency": "inactive"}, {"smiles": "COc1ccc(-n2c(C)cc(C(=O)COC(=O)c3cc(OC)c(OC)cc3NC(=O)c3cccs3)c2C)cc1", "Potency": "inactive"}, {"smiles": "CCOc1cccc(/C=N/N2C(=O)CSC2=S)c1O", "Potency": "20 µM (active)"}, {"smiles": "CCC(=O)N1CCc2cc(S(=O)(=O)NC(Cc3ccccc3)C(=O)NCc3ccc(C)cc3)ccc21", "note": "(stereo not drawn)", "Potency": "inactive"}, {"smiles": "CC1CCCCN1S(=O)(=O)c1ccc(F)c(C(=O)Nc2ccccc2C(F)(F)F)c1", "note": "(stereo not drawn)", "Potency": "inactive"}, {"smiles": "COc1cc(CN(C(=O)c2ccccc2Br)c2ccccn2)cc(OC)c1OC", "Potency": "inactive"}, {"smiles": "C=CCOc1ccc(/C=C2/C(=O)ON=C2C)cc1OCC", "Potency": "inactive"}, {"smiles": "CCOC(=O)COc1nc(C)cc(C(F)(F)F)c1C#N", "Potency": "inactive"}, {"smiles": "C#CC(CCN1CCCCC1)(OC)c1ccccc1", "note": "(stereo not drawn)", "Potency": "inactive"}, {"smiles": "COC(=O)c1scc(-c2ccccc2)c1S(=O)(=O)Nc1ccccc1", "Potency": "inactive"}, {"smiles": "Cc1ccccc1C(=O)N1CCN(c2ccc(NC(=O)c3cccs3)cc2)CC1", "Potency": "inactive"}, {"smiles": "CCOc1ccc(/C=C2\\SC(=S)N(NC(=O)c3ccncc3)C2=O)cc1OC", "Potency": "inactive"}, {"smiles": "CCN1CCN(CCCNC(=O)c2cnn(-c3ccc(C)cc3C)c2C2CCN(C(=O)OC(C)(C)C)CC2)CC1", "Potency": "inactive"}, {"smiles": "C#CCNc1ccc(C(=O)OCC)cc1", "Potency": "inactive"}, {"smiles": "Cc1cc(C)c(OCC(=O)N(Cc2cccs2)C2CCS(=O)(=O)C2)c(C)c1", "note": "(stereo not drawn)", "Potency": "inactive"}, {"smiles": "N#CN1CCC(NC(=O)c2ccc(F)cc2)CC1", "Potency": "inactive"}, {"smiles": "COc1ccc2c(c1OC)C(=O)N(c1ncn[nH]1)C2", "Potency": "39.8 µM (active)"}, {"smiles": "Cc1nc2ccn(Cc3cccs3)c(=O)c2cc1C(=O)NCc1ccc(Cl)cc1", "Potency": "inactive"}, {"smiles": "CCOC(=O)c1cc2c(=O)n3ccccc3nc2n(CCCOC)c1=NC(=O)C(C)Oc1ccccc1", "note": "(stereo not drawn)", "Potency": "inactive"}, {"smiles": "CCc1nnc(NC(=O)c2nc3nccc(C)n3n2)s1", "Potency": "35.5 µM (active)"}, {"smiles": "COC(=O)CCSc1nccn1Cc1ccccc1", "Potency": "35.5 µM (active)"}, {"smiles": "Cn1c(Nc2ccccc2)cc(=O)n(C)c1=O", "Potency": "inactive"}, {"smiles": "O=C(NC1CC(=O)N(c2ccc(F)cc2)C1)c1ccc(S(=O)(=O)N2CCCC2)cc1", "note": "(stereo not drawn)", "Potency": "inactive"}, {"smiles": "Cc1ccc(C)c(S(=O)(=O)N2CC(=O)Nc3ccccc32)c1", "Potency": "79.4 µM (active)"}, {"smiles": "Cc1nc(Nc2ccc3c(c2)OCCO3)c2nnn(Cc3ccccc3Cl)c2n1", "Potency": "inactive"}, {"smiles": "CCOc1ccc(C(=O)c2cn(Cc3ccccc3OC)c3ccc(F)cc3c2=O)cc1", "Potency": "inactive"}, {"smiles": "Cc1cc2c(cc1C)N(C(=O)CN1C(=O)c3ccccc3C1=O)C(C)(C)c1ssc(=S)c1-2", "Potency": "39.8 µM (active)"}, {"smiles": "CCc1c(C)sc(NC(=O)c2ccc(Br)o2)c1C(=O)OC", "Potency": "inactive"}, {"smiles": "Cc1ccc2[nH]c3c(=O)n(CC(=O)NC(C)C)ncc3c2c1", "Potency": "inactive"}, {"smiles": "CC(C)(C)N(CC#CCC(O)(c1ccccc1)C1CCCC1)CCO", "note": "(stereo not drawn)", "Potency": "50.1 µM (active)"}, {"smiles": "CSc1nc(Nc2ccc(F)cc2)cc(-c2ccccc2)n1", "Potency": "inactive"}, {"smiles": "C/C(=N\\Nc1cccc(C(=O)O)c1)c1ccc2c(c1)Nc1ccccc1S2", "Potency": "56.2 µM (active)"}, {"smiles": "Cc1ccccc1CCNC(=O)C1CCN(c2nc3ccccc3nc2C(F)(F)F)CC1", "Potency": "inactive"}, {"smiles": "O=C(O)c1cccc(N=NN2CCCCCC2)c1", "Potency": "inactive"}, {"smiles": "O=C(COc1ccccc1[N+](=O)[O-])NC1CC1", "Potency": "inactive"}, {"smiles": "Cc1ccc(-c2cc(C(F)(F)F)c(C#N)c(SCC(=O)Nc3ccccc3)n2)cc1", "Potency": "inactive"}, {"smiles": "COc1cc(OC)cc(-c2nc3nc(C)c(CCC(=O)Nc4ccc(C)cc4)c(C)n3n2)c1", "Potency": "inactive"}, {"smiles": "CCOc1ccc(NC(=O)CCC(=O)N2CC(C)Oc3ccc(C)cc32)cc1", "note": "(stereo not drawn)", "Potency": "inactive"}, {"smiles": "O=C(COc1ccccc1)OCc1cc(=O)n2nc(-c3cccs3)sc2n1", "Potency": "inactive"}, {"smiles": "Cc1ccccc1CNC(=O)CCc1cn(Cc2ccccc2C)c2ccccc12", "Potency": "inactive"}, {"smiles": "Cc1ccc(C(=O)CC2(O)C(=O)N(CCc3ccccc3)c3ccc(Br)cc32)cc1", "note": "(stereo not drawn)", "Potency": "inactive"}, {"smiles": "Cc1ccc(NC(=O)c2oc3ccccc3c2NC(=O)Cc2cccs2)cc1", "Potency": "inactive"}, {"smiles": "CCOC(=O)c1ccc(NC2=CC(c3ccc(OCC)cc3)N(c3ccc(C(=O)OCC)cc3)C2=O)cc1", "note": "(stereo not drawn)", "Potency": "inactive"}, {"smiles": "O=C(CNc1ccc(F)cc1F)NC(=O)NCc1ccco1", "Potency": "inactive"}, {"smiles": "COc1ccccc1NC(=O)CSC1=Nc2ccccc2C2=NC(CC(=O)NCc3cccs3)C(=O)N12", "note": "(stereo not drawn)", "Potency": "inactive"}, {"smiles": "COc1ccc(CSc2nnnn2-c2ccc(C(=O)O)cc2)cc1", "Potency": "inactive"}, {"smiles": "CSc1ccc(S(=O)(=O)NCc2ccc(Cl)cc2)cc1", "Potency": "inactive"}, {"smiles": "COc1ccc(NC(=O)N2CCC(Cc3ccccc3)CC2)cc1", "Potency": "inactive"}, {"smiles": "CC(C)CC(=O)N1CCN(Cc2cccc(Cl)c2)CC1", "Potency": "44.7 µM (active)"}, {"smiles": "CC(=O)N1CCCc2ccc(NS(=O)(=O)c3ccc(F)cc3F)cc21", "Potency": "inactive"}, {"smiles": "Cc1cc(C)c2oc(-c3cccc(NC(=O)c4cccc(F)c4)c3C)nc2c1", "Potency": "inactive"}, {"smiles": "CC1=C(C(N)=O)C(c2ccc3c(c2)OCO3)n2nc(-c3cccc(C)c3)nc2N1", "note": "(stereo not drawn)", "Potency": "inactive"}, {"smiles": "CC1CC(C)CN(CCOc2cccc3ccccc23)C1", "note": "(stereo not drawn)", "Potency": "inactive"}, {"smiles": "CC[C@H](C)[C@@H](C(=O)N1CCNCC1)n1cc([C@@H](N)Cc2ccc(O)cc2)nn1", "Potency": "inactive"}, {"smiles": "COc1ccc(NS(=O)(=O)c2ccc(Oc3c(C#N)cccc3C#N)cc2)cc1", "Potency": "inactive"}, {"smiles": "CC(=O)N1c2ccc(S(=O)(=O)NCCC(=O)N(C)C3CCCCC3)cc2CC1C", "note": "(stereo not drawn)", "Potency": "14.1 µM (active)"}, {"smiles": "COc1ccccc1-c1nc(C(F)(F)F)c(OC)o1", "Potency": "inactive"}, {"smiles": "CCCc1cc(=S)n2c([nH]c3ccccc32)c1C#N", "Potency": "25.1 µM (active)"}, {"smiles": "Cc1nn(C(=O)c2c(F)cccc2F)c(C)c1S(=O)(=O)N1CCOCC1", "Potency": "inactive"}, {"smiles": "Oc1cc2c(cc1O)CN(C(=S)NCCc1ccc(Cl)cc1)CCC2", "Potency": "44.7 µM (active)"}, {"smiles": "O=C(O)CCC(=O)N(Cc1ccccc1)Cc1ccccc1", "Potency": "inactive"}, {"smiles": "CCOc1ccccc1C(=O)Nc1ccc(S(=O)(=O)N2CCCCC2c2cccnc2)cc1", "note": "(stereo not drawn)", "Potency": "inactive"}, {"smiles": "CC(O)c1ccc(OCCN(C)c2ccccn2)cc1", "note": "(stereo not drawn)", "Potency": "inactive"}, {"smiles": "COc1ccc(-n2c(C)cc(C(=O)CSc3nnc(-c4cccs4)o3)c2C)cc1", "Potency": "56.2 µM (active)"}, {"smiles": "CCOC(=O)c1cccc(NC(=O)c2cc(S(=O)(=O)N3CCCC(C)C3)cn2C)c1", "note": "(stereo not drawn)", "Potency": "inactive"}, {"smiles": "Cc1ccc(CSCC2Nc3ccc(C(=O)N4CCN(c5ccc(F)cc5)CC4)cc3NC2=O)cc1", "note": "(stereo not drawn)", "Potency": "22.4 µM (active)"}, {"smiles": "COc1cccc(Nc2nc3ccccc3c3nncn23)c1", "Potency": "inactive"}, {"smiles": "CCC(CO)Oc1cc(NCc2ccccc2)c2ncn(C3CCCC3)c2c1", "note": "(stereo not drawn)", "Potency": "56.2 µM (active)"}, {"smiles": "c1ccc(C2CNCc3c2ccc2ccccc32)cc1", "note": "(stereo not drawn)", "Potency": "inactive"}, {"smiles": "Cc1cc(C)c(NC(=O)CN2C(=O)c3cccnc3Oc3ccc(Cl)cc32)c(C)c1", "Potency": "inactive"}, {"smiles": "Cn1cc(S(=O)(=O)N2CCCCCC2)cc1C(=O)N1CCN(c2ccc(F)cc2)CC1", "Potency": "inactive"}, {"smiles": "Cc1cc(C)c(NC(=O)CCc2c(C)nc3c(c(C)nn3C(C)(C)C)c2C)c(C)c1", "Potency": "inactive"}, {"smiles": "O=C(Nc1nnc(-c2ccccc2)o1)c1cccc(S(=O)(=O)N2CCOCC2)c1", "Potency": "inactive"}, {"smiles": "O=C(CSc1nc2nccnc2c(=O)n1CCc1c[nH]c2ccccc12)Nc1ccccc1F", "Potency": "inactive"}, {"smiles": "Cc1cc(/C=C2/SC(=O)N(CC(=O)OC(C)C)C2=O)c(C)n1C", "Potency": "inactive"}, {"smiles": "Cc1ccc(-c2nnc3c4ccccc4c(C)nn23)cc1NC(=O)c1cccc(Br)c1", "Potency": "inactive"}, {"smiles": "N#Cc1nc(COc2ccc(-c3ccccc3)cc2)oc1NCc1cccnc1", "Potency": "44.7 µM (active)"}, {"smiles": "COc1ccc(C(F)(F)F)cc1NC(=O)c1sc2nc(-c3cccs3)ccc2c1N", "Potency": "inactive"}, {"smiles": "Cc1c(NC(=O)CCCOc2ccccc2)cccc1[N+](=O)[O-]", "Potency": "inactive"}, {"smiles": "CCOC(=O)C1CCCN(CC(=O)Nc2cc(C)c3c(=O)oc4ccccc4c3n2)C1", "note": "(stereo not drawn)", "Potency": "inactive"}, {"smiles": "COc1ccc(C(=O)Nc2cccc(C(=O)OCc3cc(=O)n4c5c(sc4n3)CCCC5)c2)cc1", "Potency": "inactive"}, {"smiles": "CC(O)CN(Cc1ccc(Cl)cc1)CC(C)O", "note": "(stereo not drawn)", "Potency": "8.91 µM (active)"}, {"smiles": "CCOC(=O)N1CCc2c(sc3c2c(=O)n(Cc2ccccc2)c(=O)n3CC(=O)Nc2cccc(C)c2)C1", "Potency": "inactive"}, {"smiles": "O=[N+]([O-])c1ccccc1/C=N/n1c(COc2ccccc2)n[nH]c1=S", "Potency": "50.1 µM (active)"}, {"smiles": "CC(C)(c1ccccc1)c1ccc(OCCN2CCCC2)cc1", "Potency": "20 µM (active)"}, {"smiles": "C/C=C/c1ccc(OCC(=O)NNC(=O)CN(C)S(=O)(=O)c2ccc(C)cc2)c(OC)c1", "Potency": "inactive"}, {"smiles": "Cn1c(SCC(=O)N2CCCc3ccccc32)ncc(C(=O)Nc2ccc(F)cc2)c1=O", "Potency": "inactive"}, {"smiles": "CCOc1ccc(CNC(=O)C2CCCN(S(=O)(=O)N(CC)c3ccc(OCC)cc3)C2)cc1", "note": "(stereo not drawn)", "Potency": "inactive"}, {"smiles": "Cc1cc(NS(=O)(=O)c2ccc(NC(=O)c3ccccc3C)cc2)nc(C)n1", "Potency": "inactive"}, {"smiles": "Cc1ccc(-n2ncc3c(=O)n(Cc4cccc(C(F)(F)F)c4)cnc32)cc1C", "Potency": "inactive"}, {"smiles": "CCOc1ccc(NC(=O)C(CC(C)C)N2Cc3ccccc3C2=O)cc1", "note": "(stereo not drawn)", "Potency": "inactive"}, {"smiles": "CCCCCn1c(CCNC(=O)c2ccc(F)cc2)nc2ccccc21", "Potency": "inactive"}, {"smiles": "COc1cccc(-n2c(=O)c3c(C)c(C(=O)N(C)C)sc3n(CC(=O)NCCc3ccc(OC)c(OC)c3)c2=O)c1", "Potency": "inactive and 79.4 µM (active)"}, {"smiles": "CSc1ccc(NC(=O)Cn2nnnc2-c2ccccc2F)cc1", "Potency": "inactive"}, {"smiles": "CCOc1ccc(CC(=O)NCCc2csc3nc(-c4ccccc4F)nn23)cc1", "Potency": "inactive"}, {"smiles": "Cc1ccc(NC(=S)NCCc2ccc(Cl)cc2)c(C)c1", "Potency": "inactive"}, {"smiles": "Cc1nnc(NCc2ccccc2)c2c1nnn2Cc1ccc(F)cc1", "Potency": "inactive"}]}]}
